Laboratory results as given in the supplement of paper PMC10646978.
± gives the standard deviation.

How the values were obtained:
Conditions in all cases: modulator concentration 10 µM
[1] = tested on: RAW-Dual (murine macrophage reporter line); assay: NF-kB reporter (SEAP) activity fold change vs agonist alone; higher = enhanced NF-kB activity
How it was run: (§1)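 RAW-Dual murine macrophage reporter cells were plated at 50 000 per well in 384-well plates, pin-transferred compound to 10 μM final, and pre-incubated for 1 hour at 37 °C before a PRR agonist was added and the cells incubated overnight. NF-κB activity was read from supernatant SEAP with QUANTI-Blue at 620 nm absorbance, and IRF activity from Lucia luciferase with QUANTI-Luc by luminescence. Each signal was expressed as fold change by dividing by the mean agonist-only control on the same plate. Two replicate plates were averaged, with errors obtained by propagation.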

[2] = tested on: RAW-Dual (murine macrophage reporter line); assay: IRF reporter (Lucia luciferase) activity fold change vs agonist alone; higher = enhanced IRF activity
How it was run: as §1

[3] = tested on: RAW-Dual (murine macrophage reporter line); assay: viability score (confluency relative to resting cells, overnight) (fraction); higher = more viable, active = viable (0.7 or more)
How it was run: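 RAW-Dual macrophages in 384-well plates were exposed overnight to compound at 10 μM final. Confluency was imaged with IncuCyte, and two confluency masks were generated with IncuCyte software over all imaged wells. The viability score is confluency expressed relative to resting cells. Compounds were called viable if both masks exceeded 70% of resting cells.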

[4] = agonist: CpG ODN 1826 0.5 ug/mL

SMILES | NF-kB reporter [1, 4] | NF-kB reporter ([1]; agonist: LPS 0.1 ug/mL) | NF-kB reporter ([1]; agonist: MPLA […]) | IRF reporter ([2]; agonist: 3'3'-cGAMP 10 ug/mL) | IRF reporter ([2]; agonist: LPS 0.1 ug/mL) | IRF reporter ([2]; agonist: MPLA […]) | viability score [3]
Cc1cc(C)n2nc(C(=O)NN=Cc3ccc(N(C)C)cc3)nc2n1 | 1.1 ± 0.069 | 1.09 ± 0.067 | 0.934 ± 0.084 | 0.996 ± 0.033 | 1.37 ± 0.11 | 1.3 ± 0.25 | 1.01 (active)
O=S(=O)(c1ccc(Cl)cc1)N1CCN(C2CC3CCC2C3)CC1 (stereo unspecified) | 0.926 ± 0.062 | 0.994 ± 0.061 | 0.972 ± 0.068 | 1.02 ± 0.037 | 1.42 ± 0.14 | 1.24 ± 0.13 | 0.984 (active)
CCCOc1cccc(C(=O)Nc2scc(-c3ccccc3)c2C(=O)OC(C)C)c1 | 1.79 ± 0.35 | 1.24 ± 0.16 | 2.23 ± 0.46 | 0.635 ± 0.056 | 0.66 ± 0.22 | 0.65 ± 0.041 | 0.883 (active)
CCOc1ccccc1NC(=O)Nc1ccc2c(c1)CCC(=O)N2C | 1.91 ± 0.14 | 1.41 ± 0.11 | 0.99 ± 0.057 | 0.404 ± 0.025 | 0.282 ± 0.032 | 0.389 ± 0.079 | 0.933 (active)
O=C(Cc1ccc([N+](=O)[O-])cc1)NN=Cc1ccccn1 | 1.09 ± 0.18 | 1.07 ± 0.077 | 1.04 ± 0.04 | 0.89 ± 0.11 | 1.05 ± 0.12 | 1.08 ± 0.14 | 1 (active)
CCSc1nnc(NC(=O)Cc2ccc([N+](=O)[O-])cc2)s1 | 1.04 ± 0.21 | 1.02 ± 0.085 | 0.96 ± 0.097 | 0.926 ± 0.026 | 1 ± 0.096 | 1.07 ± 0.12 | 1 (active)
Cc1occc1C(=O)Nc1ccc(F)c(F)c1 | 1.07 ± 0.12 | 0.998 ± 0.16 | 1.11 ± 0.055 | 0.704 ± 0.042 | 1.07 ± 0.081 | 1.46 ± 0.14 | 0.927 (active)
Cc1ccc2nc(NC(=O)CSc3nc4c(c(=O)n3-c3ccccc3)SCC4)sc2c1 | 0.845 ± 0.11 | 0.887 ± 0.1 | 0.853 ± 0.081 | 0.662 ± 0.021 | 1.16 ± 0.14 | 1.27 ± 0.18 | 1.02 (active)
Cc1ccc(C(=O)NC(=Cc2cccc3ccccc23)C(=O)N2CCCC2)cc1 | 0.957 ± 0.075 | 1.03 ± 0.067 | 0.974 ± 0.086 | 0.966 ± 0.042 | 1.31 ± 0.23 | 1.15 ± 0.22 | 1.01 (active)
COc1ccc(CCNC(=O)NCc2nn(C3CCCC3)c3c2CCCC3)cc1 | 0.854 ± 0.037 | 1.04 ± 0.12 | 1.12 ± 0.08 | 0.726 ± 0.057 | 1.13 ± 0.18 | 1.15 ± 0.27 | 0.983 (active)
Nc1ccccc1S(N)(=O)=O [Prestw-913] | 0.95 ± 0.19 | 1.07 ± 0.13 | 1.04 ± 0.092 | 0.943 ± 0.062 | 0.991 ± 0.23 | 1.1 ± 0.2 | 0.995 (active)
Nc1nccs1 | 0.948 ± 0.14 | 1.22 ± 0.088 | 0.91 ± 0.055 | 0.89 ± 0.03 | 1.32 ± 0.16 | 1.2 ± 0.09 | 1 (active)
Cc1nc(-c2ccc(OCC(C)C)c(C#N)c2)sc1C(=O)O | 0.891 ± 0.14 | 0.957 ± 0.34 | 1.02 ± 0.065 | 0.883 ± 0.048 | 0.973 ± 0.3 | 1.06 ± 0.22 | 1 (active)
CC1CC(=O)C2=C(C1)OC(N)=C(C#N)C2c1ccc(Br)cc1 (stereo unspecified) | 0.847 ± 0.088 | 0.91 ± 0.17 | 1 ± 0.056 | 0.782 ± 0.096 | 0.904 ± 0.04 | 0.731 ± 0.12 | 0.994 (active)
Cn1nc2c(c1CNS(=O)(=O)CCC(F)(F)F)CCC2 | 0.93 ± 0.077 | 0.805 ± 0.064 | 1.17 ± 0.15 | 1.01 ± 0.049 | 1.32 ± 0.2 | 1.41 ± 0.49 | 0.981 (active)
Cc1ccc(S(=O)(=O)n2cnc3ccccc32)cc1 | 1.11 ± 0.091 | 1.04 ± 0.071 | 1.02 ± 0.041 | 0.861 ± 0.12 | 1.07 ± 0.09 | 0.993 ± 0.14 | 0.998 (active)
O=[N+]([O-])c1cc2c(cc1C=Nc1ccc(O)cc1)OCO2 | 0.842 ± 0.14 | 1.09 ± 0.17 | 1.27 ± 0.11 | 0.443 ± 0.011 | 1.19 ± 0.15 | 1.12 ± 0.22 | 1 (active)
COC(=O)C1=CN(C2CC2)C=C(C(=O)OC)C1c1ccccc1OC | 0.917 ± 0.074 | 1.05 ± 0.058 | 0.97 ± 0.061 | 0.934 ± 0.074 | 1.22 ± 0.17 | 1 ± 0.097 | 1.01 (active)
